# According to publication PMC5540273 (PLoS ONE, 2017):
# “And” between values parts separate entries of the source, which are not always exact repeats. Identical values can stand only once. Like-named read-outs stand apart in the source and are kept apart here.
# How the values were obtained:
# [1] = test system: RIPK5; details: concentration: 1 μM, replicates: in singlicate, n = 1
# [2] = test system: ROCK1; details: concentration: 1 μM, replicates: in singlicate; n = 1
# [3] = test system: ROCK2; details: concentration: 1 μM, replicates: in singlicate; n = 1
# [4] = test system: ROS1; details: concentration: 1 μM, replicates: in singlicate, n = 1
# [5] = test system: RPS6KA4(Kin.Dom.1-N-terminal); details: concentration: 1 μM, replicates: in singlicate, n = 1
# [6] = test system: RPS6KA4(Kin.Dom.2-C-terminal); details: concentration: 1 μM, replicates: in singlicate, n = 1
# [7] = test system: RPS6KA5(Kin.Dom.1-N-terminal); details: concentration: 1 μM, replicates: in singlicate, n = 1
# [8] = test system: RPS6KA5(Kin.Dom.2-C-terminal); details: concentration: 1 μM, replicates: in singlicate, n = 1
# [9] = test system: T1, RSK1(Kin.Dom.1-N-terminal); details: concentration: 1 μM, replicates: in singlicate, n = 1
# T1 construct: gene RPS6KA1
# [10] = test system: T2, RSK1(Kin.Dom.2-C-terminal); details: concentration: 1 μM, replicates: in singlicate, n = 1
# T2 construct: gene RPS6KA1
# [11] = test system: T3, RSK2(Kin.Dom.1-N-terminal); details: concentration: 1 μM, replicates: in singlicate, n = 1
# T3 construct: gene RPS6KA3
# [12] = test system: T4, RSK2(Kin.Dom.2-C-terminal); details: concentration: 1 μM, replicates: in singlicate; n = 1
# T4 construct: gene RPS6KA3
# [13] = test system: T5, RSK3(Kin.Dom.1-N-terminal); details: concentration: 1 μM, replicates: in singlicate, n = 1
# T5 construct: gene RPS6KA2
# [14] = test system: T6, RSK3(Kin.Dom.2-C-terminal); details: concentration: 1 μM, replicates: in singlicate, n = 1
# T6 construct: gene RPS6KA2
# [15] = test system: T7, RSK4(Kin.Dom.1-N-terminal); details: concentration: 1 μM, replicates: in singlicate, n = 1
# T7 construct: gene RPS6KA6
# [16] = test system: T8, RSK4(Kin.Dom.2-C-terminal); details: concentration: 1 μM, replicates: in singlicate, n = 1
# T8 construct: gene RPS6KA6
# [17] = test system: S6K1; details: concentration: 1 μM, replicates: in singlicate, n = 1
# [18] = test system: SBK1; details: concentration: 1 μM, replicates: in singlicate, n = 1
# [19] = test system: SGK2; details: concentration: 1 μM, replicates: in singlicate, n = 1
# [20] = test system: SGK3; details: concentration: 1 μM, replicates: in singlicate, n = 1
# 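Further: KINOMEscan kinase panel screen.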
compound,measurement,setting,value
Cn1ccc2ncnc(Oc3ccc(NC(=O)Nc4ccncc4)c(Cl)c3)c21,%Inh,[1],0%
same,%Inh,[2],0%
same,%Inh,[3],0%
same,%Inh,[4],0%
same,%Inh,[5],0%
same,%Inh,[6],0%
same,%Inh,[7],13%
same,%Inh,[8],0%
same,%Inh,[9],0%
same,%Inh,[10],0%
same,%Inh,[11],0%
same,%Inh,[12],0%
same,%Inh,[13],0%
same,%Inh,[14],0%
same,%Inh,[15],0%
same,%Inh,[16],0%
same,%Inh,[17],0%
same,%Inh,[18],0%
same,%Inh,[19],2%
same,%Inh,[20],0%
COC(=O)Nc1nc2cc(Oc3ccc(NC(=O)Nc4cc(F)ccc4F)cc3)ccc2[nH]1.Cl [GW701424],%Inh,[1],0%
same,%Inh,[2],52%
same,%Inh,[3],67%
same,%Inh,[4],0%
same,%Inh,[5],0%
same,%Inh,[6],0%
same,%Inh,[7],24%
same,%Inh,[8],43%
same,%Inh,[9],0%
same,%Inh,[10],0%
same,%Inh,[11],5%
same,%Inh,[12],1%
same,%Inh,[13],8%
same,%Inh,[14],13%
same,%Inh,[15],0%
same,%Inh,[16],18%
same,%Inh,[17],2%
same,%Inh,[18],6%
same,%Inh,[19],0%
same,%Inh,[20],12%
COc1ccc(CNC(=O)NC2CCN(c3ccnc(Nc4ccc(OC)cc4)n3)C2)cc1 (stereo not drawn) [GSK1379727],%Inh,[1],55%
same,%Inh,[2],40%
same,%Inh,[3],40%
same,%Inh,[4],0%
same,%Inh,[5],0%
same,%Inh,[6],0%
same,%Inh,[7],7%
same,%Inh,[8],0%
same,%Inh,[9],0%
same,%Inh,[10],0%
same,%Inh,[11],7%
same,%Inh,[12],0%
same,%Inh,[13],0%
same,%Inh,[14],0%
same,%Inh,[15],0%
same,%Inh,[16],21%
same,%Inh,[17],2%
same,%Inh,[18],3%
same,%Inh,[19],0%
same,%Inh,[20],0%
CC(C)Oc1ccc2c(-c3ccnc(Nc4ccc(N5CCN(C)CC5)cc4)n3)cnn2n1 [GW696155],%Inh,[1],77%
same,%Inh,[2],98.8%
same,%Inh,[3],99.7%
same,%Inh,[4],51%
same,%Inh,[5],0%
same,%Inh,[6],99.8%
same,%Inh,[7],0%
same,%Inh,[8],98.9%
same,%Inh,[9],34%
same,%Inh,[10],90%
same,%Inh,[11],44%
same,%Inh,[12],28%
same,%Inh,[13],7%
same,%Inh,[14],77%
same,%Inh,[15],0%
same,%Inh,[16],95.1%
same,%Inh,[17],44%
same,%Inh,[18],88%
same,%Inh,[19],52%
same,%Inh,[20],58%
c1ccc(-c2cc(-c3c[nH]nc3-c3ccccn3)ccn2)cc1 [GW576604],%Inh,[1],0%
same,%Inh,[2],10%
same,%Inh,[3],30%
same,%Inh,[4],21%
same,%Inh,[5],0%
same,%Inh,[6],0%
same,%Inh,[7],0%
same,%Inh,[8],3%
same,%Inh,[9],0%
same,%Inh,[10],1%
same,%Inh,[11],0%
same,%Inh,[12],0%
same,%Inh,[13],0%
same,%Inh,[14],4%
same,%Inh,[15],0%
same,%Inh,[16],8%
same,%Inh,[17],0%
same,%Inh,[18],0%
same,%Inh,[19],0%
same,%Inh,[20],0%
Cc1cccc(Cn2ccn3c(=O)cc(N4CCOCC4)nc23)c1 [GSK2297542],%Inh,[1],1%
same,%Inh,[2],17%
same,%Inh,[3],27%
same,%Inh,[4],30%
same,%Inh,[5],13%
same,%Inh,[6],0%
same,%Inh,[7],16%
same,%Inh,[8],0%
same,%Inh,[9],27%
same,%Inh,[10],25%
same,%Inh,[11],11%
same,%Inh,[12],33%
same,%Inh,[13],19%
same,%Inh,[14],44%
same,%Inh,[15],0%
same,%Inh,[16],42%
same,%Inh,[17],6%
same,%Inh,[18],26%
same,%Inh,[19],1%
same,%Inh,[20],0%
NCCNS(=O)(=O)c1ccc(-c2ccnc3[nH]ccc23)cc1 [GSK977617],%Inh,[1]; 1 µM,3% and 0%
same,%Inh,[3],99.8%
same,%Inh,[4]; 1 µM,65% and 43%
same,%Inh,[5]; 1 µM,48% and 33%
same,%Inh,[6]; 1 µM,99.2% and 98.5%
same,%Inh,[7]; 1 µM,47% and 33%
same,%Inh,[8]; 1 µM,97.6% and 94.8%
same,%Inh,[9]; 1 µM,62% and 27%
same,%Inh,[10]; 1 µM,63% and 41%
same,%Inh,[11]; 1 µM,79% and 60%
same,%Inh,[12],0%
same,%Inh,[13]; 1 µM,40% and 14%
same,%Inh,[14]; 1 µM,29% and 22%
same,%Inh,[15]; 1 µM,54% and 23%
same,%Inh,[16]; 1 µM,48% and 37%
same,%Inh,[17]; 1 µM,71% and 73%
same,%Inh,[18]; 1 µM,79% and 57%
same,%Inh,[19]; 1 µM,24% and 4%
same,%Inh,[20]; 1 µM,57% and 44%
NCC(NC(=O)c1cc(-c2cn[nH]c2)c(-c2ccnc3[nH]ccc23)s1)c1ccccc1.O=C(O)C(F)(F)F.O=C(O)C(F)(F)F (stereo not drawn) [GSK1325775],%Inh,[1],16%
same,%Inh,[2],100%
same,%Inh,[3],99.9%
same,%Inh,[4],0%
same,%Inh,[5],47%
same,%Inh,[6],43%
same,%Inh,[7],13%
same,%Inh,[8],60%
same,%Inh,[9],24%
same,%Inh,[10],5%
same,%Inh,[11],35%
same,%Inh,[12],6%
same,%Inh,[13],7%
same,%Inh,[14],0%
same,%Inh,[15],21%
same,%Inh,[16],8%
same,%Inh,[17],53%
same,%Inh,[18],84%
same,%Inh,[19],79%
same,%Inh,[20],81%
